D1 antag: Antagonist of Human D 1 Dopamine Receptor: qHTS | D(1A) dopamine receptor (Homo sapiens), P21728 | HEK293 TREx D1 cells, calcium flux, dopamine EC80; active compounds read low | AID 504652, 2011 | activity change, negative = inhibition, % at 10 µM | 3.2% of 360,000 active; in the data active means activity change below about -30%
Target sequence (P21728 whole entry, looked up): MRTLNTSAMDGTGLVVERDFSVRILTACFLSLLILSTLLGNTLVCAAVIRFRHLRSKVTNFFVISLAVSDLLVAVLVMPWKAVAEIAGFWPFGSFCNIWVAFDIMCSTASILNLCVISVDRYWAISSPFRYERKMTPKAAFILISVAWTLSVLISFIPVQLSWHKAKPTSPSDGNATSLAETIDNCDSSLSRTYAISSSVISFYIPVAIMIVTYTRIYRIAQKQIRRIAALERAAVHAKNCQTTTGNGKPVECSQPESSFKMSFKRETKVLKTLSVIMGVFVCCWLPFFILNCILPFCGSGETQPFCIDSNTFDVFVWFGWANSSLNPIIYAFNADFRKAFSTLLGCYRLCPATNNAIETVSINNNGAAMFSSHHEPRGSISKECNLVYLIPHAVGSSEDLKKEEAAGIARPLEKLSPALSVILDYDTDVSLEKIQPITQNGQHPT
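Using tetracycline-induced force-coupled D1 Hek293 cells and a calcium dye, signals were followed for 180 s after compound, then for 180 s after EC80 dopamine, to detect inhibitors.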
D1 PAM: Potentiators of Human D1 Dopamine Receptor: qHTS; D(1A) dopamine receptor (Homo sapiens), P21728; HEK293 TREx D1 cells, calcium flux, dopamine EC20 potentiation; potentiation, % at 10 µM; 0.036% of 360,000 active; in the data active means potentiation above about 30%
TRHR agonist: qHTS for Small Molecule Agonists and Allosteric Enhancers of Human TRH Receptor: Primary Screen for Agonists | TRHR cells, calcium flux fluo-8, FDSS agonist mode | activation, % at 2 µM | 0.18% of 360,000 active
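Read-out: compound-evoked intracellular calcium rise in TRHR cells, fluo-8 dye, kinetic FDSS fluorescence at 1 s/cycle following a 10-cycle baseline. Cells cultured overnight before dye loading (30 min–1.5 h, RT).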
D1 ag: Allosteric Agonists of the Human D1 Dopamine Receptor: qHTS; HEK293 T-REx D1 cells, calcium flux, agonist mode; activation, % at 2 µM; 1% of 360,000 active
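Tetracycline-induced HEK293 TREx D1 cells, force-coupled to calcium signalling, were dye-loaded with a no-wash calcium kit. Compound was pin-added after a 10 s baseline. Fluorescence was read kinetically at 1 cycle/s for 180 s, with calcium rises flagged as agonism.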
TRHR enhancer: qHTS for Small Molecule Agonists and Allosteric Enhancers of Human TRH Receptor: Primary Screen for Enhancers | 0.66% of 360,000 active | AID 493056, 2011 | Thyrotropin-releasing hormone receptor (Homo sapiens), P34981 | TRHR cells, fluo-8 calcium fluorescence, EC20 TRH enhancement | enhancement, % at 2 µM; in the data active means enhancement above about 30%
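TRHR-expressing cells loaded with fluo-8 calcium dye were read kinetically (ex 480/em 530) during compound addition, then stimulated with an EC20 of TRH (10 nM final). Enhancement of the Gq-mediated intracellular calcium response was scored.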
Hits are given with their value; - = inactive; . = no result shown; ! = not confirmed by another sample. Compounds with a hit are over-represented: about 4.7% of the library has one in this group of screens. Unless noted, no stated cut-off is given here; in the data, active means activation above about 30%; inactive means the rest.

SMILES	D1 antag	D1 PAM	TRHR agonist	D1 ag	TRHR enhancer
N#Cc1ccccc1CSc1nnc2ccc3ccccc3n12	-	-	-	-	-
Cc1cccc(-c2nsc(SCC(=O)N3CCCC3)n2)c1	-37	-	-	-	-
Cc1cccc(N2C(=O)N(Cc3cc(=O)n4ccccc4n3)c3ccccc3S2(=O)=O)c1	-68.6	-	-	-	-
CC(C)c1ccc(S(=O)(=O)c2cn(CC(=O)Nc3ccc(F)cc3)c3ccccc3c2=O)cc1	-	-	-	-	-
Cc1ccc2occ(CC(=O)N(Cc3ccccc3Cl)C3CCS(=O)(=O)C3)c2c1 (stereo unspecified)	-	-	-	-	-
N#Cc1cccc(NC(=O)C2CCN(c3nc(-c4ccc(Cl)cc4)no3)CC2)c1	-	-	-	-	-
O=C(NCCCN1CCN(c2ccc(F)cc2)CC1)c1sc2ncccc2c1-n1cccc1	-37.3	-	-	-	-
CC(=O)Nc1cccc(NC(=O)c2ccc(COc3ccccc3)cc2)c1	-	.	-	36.1	-
CCN(CC)S(=O)(=O)c1ccc(S(=O)(=O)N2CCCC2)cc1	-	-	-	-	38
CCCn1c(/C=C/c2ccccc2)nc2ccccc21	-35.0!	-	-	-	-
O=C(CNC(=O)c1ccc2n[nH]nc2c1)OC(C(=O)Nc1cc(C(F)(F)F)ccc1Cl)c1ccccc1 (stereo unspecified)	-	-	-	-	-
CCN(Cc1cccc(OC)c1)CC1CCCN(CCc2cccc(OC)c2)C1 (stereo unspecified)	-39	-	-	-	-
COc1ccc(NC(=O)Nc2ccccc2F)c(C)c1	-36.7	-	-	-	-
Cc1nc2c3ccccc3nc(NNC(=O)CCC(=O)NCCN3CCN(c4ccccc4)CC3)n2n1	-	-	-	-	-
COc1ccc(NC(=O)c2ccc(CN3C(=O)CCn4nc(C)cc43)cc2)c(OC)c1	-	-	-	-	-
Cc1nn(C)c2c1c(-c1ccccc1)cc(=O)n2Cc1ccc(F)cc1Cl	-	-	-	-	-
CCOc1ccc(NC(=O)N2CCN(C(=O)c3nsc4ccccc34)CC2)cc1	-	-	-	-	-
CCOc1ccc(NC(=O)CCc2c(C)nc3c(-c4ccccc4)c(C)nn3c2C)cc1	-	-	-	-	47.8
Cc1c(C(=O)NCc2cccc(Cl)c2)sc2ncnc(N(C)C3CCCCC3)c12	-	-	-	-	-
OC(CCN1CCCCC1)(c1ccccc1)C1C[C@@H]2C=C[C@H]1C2 (stereo partly specified)	-	-	-	-	-
COc1ccc(C(=O)N[C@H](C(=O)NCC2CCCCC2)C(C)C)cc1	-	-	-	160	-
O=C(O)c1ccc(-n2c(/C=C\c3ccc(O)cc3)nc3ccccc3c2=O)cc1	-	-	-	-	-
Cc1cc(C)n(C(=O)CCCC(=O)n2nc(C)cc2C)n1	-32	-	-	-	-
CCOc1cccc(CN2CCCC(N3CCN(c4cccc(Cl)c4)CC3)C2)c1O (stereo unspecified)	-	-	-	-	-
CN(CCC#N)C(=S)Nc1ccc(F)cc1	-31	-	-	-	-
SMILES	D1 antag	D1 PAM	TRHR agonist	D1 ag	TRHR enhancer
Cc1cc(C)cc(Nc2cc(C(=O)NCc3ccccc3)c3ccccc3n2)c1	-	-	-	-	-
N#Cc1nc(NCC(F)F)c2ncn(-c3cc(F)cc(F)c3)c2n1	-	-	-	-	-
Cc1ccsc1/C=N/NC(=O)c1nnn(-c2nonc2N)c1-c1ccc2c(c1)OCO2	-	-	-	-	-
COc1ccc(/C=N\NC(=O)CCN2CCN(c3ccccc3)CC2)cc1OC	-	-	-	-	-
O=C(Nc1ccc(Cl)cc1Cl)c1cc(S(=O)(=O)N2CCCCCC2)ccc1F	-	-	-	-	-
CN(C)S(=O)(=O)c1cccc(NC(=S)NCc2ccco2)c1	-	-	-	-	38.5

Source: PubChem (National Center for Advancing Translational Sciences (NCATS))
